Assay outcomes deposited in PubChem BioAssay by several laboratories.
Only some compounds are listed: those with a hit (about 9.1% of all), similar ones and a draw of the others.
M1 antagonist – antagonists of rat M1 muscarinic receptor. Muscarinic acetylcholine receptor M1 (Rattus norvegicus), P08482. CHO-M1 cells, Fluo-4 calcium, ACh EC80 antagonist mode; active compounds read low. B-score at 10 µM. actives 3.4% (n = 64,000);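 active = calcium fluorescence response, raw or row-and-column corrected B-score, differing from the plate sample mean either way at a set confidence level, mostly lower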
M1 agonist – M1 muscarinic receptor agonists, primary screen, CHO-M1 cells, Fluo-4 calcium, agonist mode | Muscarinic acetylcholine receptor M1 | Fluo-4 calcium fluorescence; active compounds read high | B-score at 10 µM | actives 3% (n = 64,000) | AID 626, 2007;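 active = fluorescence rise, raw or as B-score row- and column-corrected plate score, outside the 99.7% band of its plate's samples, either direction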
Htt clearance – clearance of mutant huntingtin inclusions, primary screen, imaging, HeLa Exon1htt(103Q)mCFP, confocal imaging. aggregate imaging; zero = plate's median compound well. inhibition, % at 1.5 µM. actives 0.42% (n = 47,000). AID 853, 2007;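 active = inhibition of aggregate fluorescence above about 70%, also judged a hit by eye on the cell image, limit read from the data, passing the limit was not always enough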;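 note: cells exposed to compound for three days before fixation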
D1 allo mod – D1 CRE-luciferase signal change, two-sided – cell-based, HEK293 D1, dopamine EC30, D1 allosteric modulator project, primary screen. D(1A) dopamine receptor (Homo sapiens), P21728. dopamine EC30 potentiation; actives deviate in either direction. B-score at 10 µM. actives 5.9% (n = 58,000);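 active = luminescence count or its row- and column-corrected plate score outside the 99.7% band of the plate's sample wells, on either side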
Target sequence (P21728 whole entry, looked up): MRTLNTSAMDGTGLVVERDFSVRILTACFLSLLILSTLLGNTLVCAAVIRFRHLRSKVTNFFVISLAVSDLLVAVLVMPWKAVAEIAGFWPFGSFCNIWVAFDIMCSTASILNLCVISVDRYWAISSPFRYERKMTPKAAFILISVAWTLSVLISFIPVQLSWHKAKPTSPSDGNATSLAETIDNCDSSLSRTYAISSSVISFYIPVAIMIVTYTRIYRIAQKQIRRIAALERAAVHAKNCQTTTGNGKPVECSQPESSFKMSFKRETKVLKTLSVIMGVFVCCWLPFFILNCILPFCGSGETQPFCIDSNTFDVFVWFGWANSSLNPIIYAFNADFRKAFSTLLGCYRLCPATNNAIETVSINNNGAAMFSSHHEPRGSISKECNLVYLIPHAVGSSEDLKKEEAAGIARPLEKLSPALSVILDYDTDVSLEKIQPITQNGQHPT
D1 PAM confirm – D1 receptor positive allosteric modulators, retest, confirmation, cell-based, HEK293 D1, CRE-luciferase, duplicate. shares compounds with D1 allo mod. dopamine EC30 potentiation; active compounds read high. luminescence at 10 µM. actives 88% (n = 2,200);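 active = luminescence in either of two replicates above the same-plate mean plus 3 SD of the low-dose dopamine control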
D1 no dopamine – D1 receptor agonism without dopamine, confirmation, mechanism study for D1 allosteric modulator project, cell-based, HEK293 D1, CRE-luciferase, secondary assay 1; shares compounds with D1 allo mod; luminescence, no dopamine; active compounds read high; luminescence at 10 µM; actives 0.8% (n = 1,900); in the data active = luminescence above about 3900
Isoprot counter – alters isoproterenol CRE-luciferase response in HEK293 cells | HEK293 D1 CRE-luciferase, isoproterenol EC30 counter-screen; active compounds read high | luminescence at 10 µM | shares compounds with D1 allo mod | actives 63% (n = 2,200);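 active = luminescence in either replicate above plate mean of wells with a partly effective reference agonist dose plus 3 SD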;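 note: isoproterenol raises cAMP through native beta-adrenoceptor Gs so signal bypasses D1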
Starred values were filed as active, the others as inactive.

Screening CC(=O)Oc1c(Cl)c(N2CCOCC2)c(OC(C)=O)c2ccccc12 returned M1 antagonist -1.25, M1 agonist 1.73, D1 allo mod 3.14*, D1 PAM confirm 5620*, D1 no dopamine 1464 and Isoprot counter 2536.
Screening CCc1nc(NCCCn2ccnc2)c2oc3ccccc3c2n1 returned M1 antagonist 0.0991, M1 agonist -0.645, Htt clearance 0.1, D1 allo mod 5.53*, D1 PAM confirm 13664* and Isoprot counter 3032*.
`NC1=NC(c2ccc(Br)cc2)n2c(nc3ccccc32)N1` (configuration not stated) gave M1 antagonist -0.553, M1 agonist 2.05, D1 allo mod 10.2*, D1 PAM confirm 11596*, D1 no dopamine 1556 and Isoprot counter 3012.
`COc1cc(C)c(Br)cc1S(=O)(=O)N1CCCC1` gave M1 antagonist 0.827, M1 agonist 0.724, Htt clearance 22.4 and D1 allo mod -2.38.
`Cc1nc(N2CCCCC2)c2sc(=S)n(C)c2n1` gave M1 antagonist 0.414, M1 agonist 0.528, Htt clearance 1.7, D1 allo mod 8.21*, D1 PAM confirm 12412*, D1 no dopamine 27240* and Isoprot counter 3224*.
`CC(C(=O)N(C1CC1)C1(C(=O)Nc2ccccc2)CCCC1)N1C(=O)c2ccccc2C1=O` (configuration not stated) gave M1 antagonist 0.677, M1 agonist -0.509 and D1 allo mod -0.922.
`CCCS(=O)(=O)N1CCN(C(=O)COc2ccc(OC)cc2)CC1` gave Htt clearance 32.6.
`C=CCC(CC=C)(NC(=O)c1ccccc1C)c1ccccc1` gave Htt clearance 20.2.
Screening COc1ccc(CCNC(=O)CSc2nnc(CNC(=O)c3ccccc3F)o2)cc1OC returned M1 antagonist 0.0198, M1 agonist -0.052 and D1 allo mod 0.55.
c1ccc(OCCOc2ccccc2-c2nnco2)cc1 was read as M1 antagonist -0.0168, M1 agonist -0.00158, Htt clearance 26.8, D1 allo mod 4.37*, D1 PAM confirm 6588, D1 no dopamine 1756 and Isoprot counter 2716.
`CCC(=O)Nc1cc2c(cc1C(=O)c1ccccc1)OCCO2` gave M1 antagonist -0.114, M1 agonist -0.848, Htt clearance -27.5, D1 allo mod 13.4*, D1 PAM confirm 15532* and Isoprot counter 3412*.
`O=C(CN(Cc1cccs1)C(=O)CNC(=O)c1ccco1)NC1CCCCC1` gave M1 antagonist 0.151, M1 agonist -0.5 and Htt clearance 3.4.
Cc1cc(Br)c2c(c1)=C(c1sc(N3CCCCCC3)nc1O)C(=O)N=2 was read as M1 antagonist 1.78, M1 agonist 1.1, D1 allo mod 5.98*, D1 PAM confirm 18480*, D1 no dopamine 1764 and Isoprot counter 2760.
Screening O=C(NCc1ccco1)c1cnn2c1NC(c1ccccc1)CC2C(F)(F)F (configuration not stated) returned M1 antagonist 1.02, M1 agonist 0.28 and Htt clearance -5.4.
CSc1ncccc1C(=O)OCc1ccccc1F was read as M1 antagonist 0.0819, M1 agonist -0.351, D1 allo mod 10.1*, D1 PAM confirm 16732*, D1 no dopamine 1608 and Isoprot counter 3808*.
For CCOc1cc2[nH]c(=O)n(CCCN3CCCC3=O)c(=O)c2cc1OCC the results were M1 antagonist 0.745, M1 agonist -0.107, Htt clearance -1.0, D1 allo mod 2.71*, D1 PAM confirm 6760* and Isoprot counter 2644.
For CCCCN(C)C(=O)c1coc(=O)c2ccccc12 the results were M1 antagonist 0.00443, M1 agonist -0.228, D1 allo mod 3.06*, D1 PAM confirm 5824 and Isoprot counter 2404.
For Cc1cccc(C)c1OCC(=O)Nc1cccc(-c2nnc(-c3ccccc3)o2)c1 the results were M1 antagonist -1.94 and M1 agonist 2.19.
For CCCP(=O)(CC(=O)O)c1ccccc1 (configuration not stated) the results were D1 allo mod -3.87.
For OC1CCCN(c2c3c(nc4cc(-c5cccc(Cl)c5)nn24)CCC3)C1 (configuration not stated) the results were M1 antagonist -0.168, M1 agonist -0.301, Htt clearance 30.0, D1 allo mod 3.35*, D1 PAM confirm 16460*, D1 no dopamine 1624 and Isoprot counter 5776*.
CCOCCOC(=O)C1=C(C)Nc2ccc(C)cc2S1 was read as M1 antagonist 0.114, M1 agonist -0.684, D1 allo mod 3.89*, D1 PAM confirm 7892*, D1 no dopamine 1460 and Isoprot counter 2832.
Screening CCOC(=O)CSc1nc2ccccc2c(=O)n1CC1CCCO1 (configuration not stated) returned M1 antagonist -0.59, M1 agonist -0.019 and Htt clearance 15.8.
Cc1cccc(Cn2c(=O)c3c(nc4n3CCN4Cc3ccco3)n(C)c2=O)c1 was read as M1 antagonist 0.191, M1 agonist -0.55 and D1 allo mod -0.25.
CCOC(=O)C1=C(C)NC(=O)NC1c1c(O)ccc2ccccc12 (configuration not stated) was read as M1 antagonist -1.31, M1 agonist -1.33, Htt clearance 37.9 and D1 allo mod 0.298.
CCN(CC)c1cc2nc(C)n(Cc3ccccc3)c(=O)c2cc1NC(=O)C1CC1 was read as Htt clearance -35.4.
Screening O=C(CSc1n[nH]c(-c2ccccc2)n1)c1ccccc1 returned M1 antagonist 0.439, M1 agonist -0.495, Htt clearance inconclusive and D1 allo mod 1.35.
`N#CC1=C(N)Oc2nc(-c3ccccc3)[nH]c2C1c1cccnc1` (configuration not stated) gave M1 antagonist 1.12, M1 agonist -0.0333, Htt clearance 34.6, D1 allo mod 5.14*, D1 PAM confirm 8448*, D1 no dopamine 1564 and Isoprot counter 3604.
Screening COc1ccc(-c2nc(CS(=O)(=O)CC(=O)NCCc3cc(OC)ccc3OC)c(C)o2)cc1 returned M1 antagonist -0.00749, M1 agonist -0.0297 and D1 allo mod -0.238.
Screening CC(C)c1ccc(-c2nc(N3CCCCC3)[nH]c(=O)c2C#N)cc1 returned M1 antagonist 0.428, M1 agonist 0.553, D1 allo mod 5.54*, D1 PAM confirm 19464*, D1 no dopamine 1772 and Isoprot counter 3288.
`N#Cc1c(N)nc(SCc2ccncc2)c(C#N)c1-c1cccs1` gave M1 antagonist -0.059, M1 agonist -1.19, D1 allo mod 6.49*, D1 PAM confirm 8108*, D1 no dopamine 1716 and Isoprot counter 4352*.
